# Tests used:
# Conditions in all cases: concentration: 1 μM, replicates: in singlicate; n = 1
# ACVR1 = tested on: ACVR1
# ACVR2A = tested on: ACVR2A
# ACVR2B = tested on: ACVR2B
# ACVRL1 = tested on: ACVRL1
# ADCK3 = tested on: T1, ADCK3
# T1 construct: gene CABC1
# ADCK4 = tested on: ADCK4
# AKT1 = tested on: AKT1
# AKT2 = tested on: AKT2
# AKT3 = tested on: AKT3
# ALK = tested on: ALK
# AMPK-alpha1 = tested on: T2, AMPK-alpha1
# T2 construct: gene PRKAA1
# AMPK-alpha2 = tested on: T3, AMPK-alpha2
# T3 construct: gene PRKAA2
# ANKK1 = tested on: ANKK1
# ARK5 = tested on: T4, ARK5
# T4 construct: gene NUAK1
# ASK1 = tested on: T5, ASK1
# T5 construct: gene MAP3K5
# ASK2 = tested on: T6, ASK2
# T6 construct: gene MAP3K6
# AURKA = tested on: AURKA
# AURKB = tested on: AURKB
# AURKC = tested on: AURKC
# AXL = tested on: AXL
# 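Note: KINOMEscan kinase panel screen.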
SMILES,%Inh (ACVR1),%Inh (ACVR2A),%Inh (ACVR2B),%Inh (ACVRL1),%Inh (ADCK3),%Inh (ADCK4),%Inh (AKT1),%Inh (AKT2),%Inh (AKT3),%Inh (ALK),%Inh (AMPK-alpha1),%Inh (AMPK-alpha2),%Inh (ANKK1),%Inh (ARK5),%Inh (ASK1),%Inh (ASK2),%Inh (AURKA),%Inh (AURKB),%Inh (AURKC),%Inh (AXL)
CSc1ccc(-c2nc3n(c2-c2ccncc2)CCC3)cc1 [SKF-105561],5%,0%,2%,21%,0%,0%,6%,0%,6%,8%,0%,0%,0%,0%,12%,17%,10%,0%,0%,0%
COc1cccc(CNC(=O)NC2CCN(c3ccnc(Nc4ccc(F)cc4)n3)C2)c1 (centres unmarked) [GSK1379723],10%,0%,0%,0%,10%,35%,0%,12%,0%,43%,0%,12%,0%,24%,0%,9%,11%,37%,49%,6%
COc1ccc(Nc2nccc(N3CCC(NC(=O)C(C)c4ccc(Cl)cc4)C3)n2)cc1 (centres unmarked) [GSK1379735],14%,0%,0%,0%,22%,17%,0%,9%,0%,25%,0%,21%,0%,22%,10%,4%,0%,24%,49%,16%
CC(C)c1ccc(O)cc1Nc1ccnc2ccc(C(F)(F)F)cc12 [GW482059],0%,43%,0%,19%,0%,2%,0%,0%,0%,15%,20%,13%,0%,0%,1%,0%,0%,0%,0%,14%
Cc1ccc(NC(=O)Nc2ccc(Cl)c(C(F)(F)F)c2)cc1-c1ccc(C(=O)Nc2ccncc2)cc1 [GSK1398470],1%,0%,0%,0%,14%,2%,0%,16%,0%,0%,2%,16%,15%,14%,0%,0%,0%,0%,8%,17%
COc1cc2ncnc(Nc3cccc(Br)c3)c2cc1OC.Cl [GI230329],0%,0%,0%,0%,19%,52%,0%,0%,16%,0%,0%,0%,8%,17%,0%,6%,6%,0%,6%,10%
COc1nccc(-c2c(-c3ccc(F)cc3)ncn2CCCN2CCOCC2)n1 [SB-282852],0%,0%,0%,0%,0%,18%,0%,3%,3%,25%,77%,0%,0%,0%,0%,0%,23%,42%,0%,0%
COc1ccc(Nc2nccc(N3CCC(NC(=O)C(C)c4ccc(Cl)cc4)CC3)n2)cc1 (centres unmarked) [GSK1379812],8%,0%,0%,0%,25%,18%,0%,0%,3%,18%,35%,11%,3%,20%,0%,0%,23%,4%,42%,0%
O=c1cc(N2CCOCC2)nc2n(Cc3cccc(Cl)c3Cl)c3ccccc3n12 [GSK2299009],0%,0%,0%,6%,13%,36%,0%,21%,0%,25%,5%,16%,6%,0%,2%,0%,17%,7%,46%,59%
c1ccc(-c2ccnc3[nH]ccc23)cc1 [SB-693578],0%,0%,0%,0%,6%,40%,0%,6%,0%,33%,0%,0%,0%,20%,2%,19%,17%,41%,0%,0%
CC(=O)c1c(C)c2cnc(Nc3ccn(C)n3)nc2n(C2CCCC2)c1=O,16%,0%,0%,0%,0%,0%,3%,23%,0%,6%,20%,0%,0%,0%,0%,0%,4%,0%,0%,0%
COC(=O)c1cccc(NC(=O)NC2CCN(c3ccnc(Nc4ccc(OC)cc4)n3)C2)c1 (centres unmarked) [GSK1379746],41%,0%,0%,0%,18%,52%,0%,11%,0%,20%,0%,0%,0%,31%,22%,0%,10%,25%,28%,0%
FC(F)(F)c1ccccc1-c1cc(-c2c[nH]nc2-c2ccccn2)ccn1 [GW679396],0%,3%,17%,0%,4%,0%,0%,7%,16%,18%,0%,25%,0%,0%,10%,0%,44%,0%,16%,0%
COC(=O)c1cccc(NC(=O)NC2CCN(c3ccnc(Nc4ccc(F)cc4)n3)C2)c1 (centres unmarked) [GSK1379725],0%,0%,0%,0%,4%,23%,0%,0%,0%,17%,0%,0%,0%,0%,0%,1%,0%,39%,34%,6%
CC[C@@H]1CO[C@H](C(=O)Nc2ccccc2)CN1c1cc(-c2ccc3c(N)n[nH]c3c2)nc(NC)n1 [GSK2376236],0%,0%,0%,0%,27%,12%,0%,15%,0%,0%,0%,1%,0%,14%,4%,0%,,0%,48%,0%

# — article PMC5540273 (PLoS ONE, 2017)
